The list is not random: actives were taken first. Their share in the collection is about 3.2%.
Cardio protect = myocardial damage modulation in H9c2 cells; H9c2 cardiomyocytes, H2O2 injury protection, ATPLite, 2 h; protection from H2O2 cell death, % at 20 µM; 0.63% of 360,000 active; AID 588492;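 active = compounds giving at least 50% protection of heart cells from peroxide-induced death in the single-dose screen, raw or plate-pattern-corrected value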
CRFBP-R2 block = CRF-BP/CRF-R2 complex antagonism; HEK293 CRF-R2/CRF-BP, CRF-induced calcium fluorescence; inhibition, % at 11.8 µM; 0.59% of 350,000 active;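 active = inhibition of the ligand-induced calcium signal above about 50% at the single tested concentration, limit read from the data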
PfGluPho inh = PfG6PD (Plasmodium falciparum) enzyme inhibition; PfGluPho enzyme, NADPH resazurin-diaphorase fluorescence; inhibition, % at 20 µM; 0.78% of 350,000 active; AID 504690;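 active = inhibition reaching at least a set limit at 20 µM in the primary screen, cut at about 59% in these data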
CRFBP-R2 agonist = CRF-BP/CRF-R2 complex agonism. HEK293 CRF-R2/CRF-BP, calcium dye fluorescence (FLIPR); percent of saturating CRF peptide response. AID 588473. 0.46% of 350,000 active. activation, % at 13.2 µM;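 active = activation of at least 50%, plus an integration ratio under a set limit after plate pattern correction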
FAS-TE inh = blocks the thioesterase domain of human fatty acid synthase; inhibition, % at 15 µM; recombinant FAS-TE, OMFH fluorogenic substrate, fluorescence endpoint; AID 602261; P49327; 0.67% of 360,000 active;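 active = compounds whose normalised, plate-corrected inhibition of enzyme fluorescence in the single-dose primary screen is 50% or more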
aDG glyco act = increases alpha dystroglycan glycosylation. AID 624168. activation, % at 10 µM. 0.22% of 360,000 active. Pro5-aDG cells, alpha-DG glycosylation AlphaScreen (IIH6); 0% Pro5, 100% B10-LARGE cell signal;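 active = activation of at least 8% versus controls, or a plate z-score of at least 8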;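 note: Pro5 are CHO cells carrying HIG-tagged alpha-DG that lacks glycosylation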
PfG6PD confirm = PfG6PD inhibition, single-dose confirmed | inhibition, % at 20 µM | recombinant PfGluPho, NADPH-diaphorase-resazurin fluorescence | shares compounds with PfGluPho inh | AID 504753 | 34% of 2,400 active;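 active = inhibition of at least 50% at 20 µM in any single replicate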
Diaph ctr 10uM = counter-screen for P. falciparum G6PD inhibitors: diaphorase inhibitors, oxidizers; shares compounds with PfGluPho inh; diaphorase-coupled resazurin reduction, fluorescence, NADPH 10 uM; inhibition, % at 20 µM; 39% of 820 active;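 active = average inhibition reaching 50% or more with the compound at 20 µM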;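 note: resorufin red fluorescence formed as diaphorase reduces resazurin using NADPH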
Diaphorase 30uM = counter-screen for P. falciparum G6PD inhibitors: diaphorase inhibitors, oxidizers; 29% of 820 active; inhibition, % at 20 µM; shares compounds with PfGluPho inh; AID 504863; Diaphorase/resazurin coupled assay, resorufin fluorescence, 30 uM NADPH;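 active = inhibition averaging 50% or more, tested at 20 µM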
Hits are given with their value; – = inactive; · = no result given.

SMILES | Cardio protect | CRFBP-R2 block | PfGluPho inh | CRFBP-R2 agonist | FAS-TE inh | aDG glyco act | PfG6PD confirm | others
COc1ccc(CCN)cc1S(N)(=O)=O | · | · | · | · | · | – | ·
C[n+]1c2ccccc2nc2ccc(NCCO)cc21 | – | – | – | – | – | – | ·
CCC1CN2CCc3cc(OC)c(OC)cc3C2CC1CC1NCCc2c1[nH]c1ccc(O)cc21 (configuration not stated) | – | 50.9 | – | – | – | – | ·
CCCCCCOc1ccc(CN2CCN(CCO)CC2)cc1 | – | – | – | – | – | – | ·
CCOC(=O)C(O)(c1ccc(N(C)C(=O)c2ccc(Cl)c(Cl)c2)cc1)C(F)(F)F (configuration not stated) | – | – | – | – | – | – | ·
CC(C)(O)/C=C/C(=O)C(C)(O)C1C(O)CC2(C)C3CC=C4C(C=C(O)C(=O)C4(C)C)C3(C)C(=O)CC12C (configuration not stated) | – | – | – | – | – | – | ·
CNc1ccc2nc3ccccc3[n+](C)c2c1 | – | – | – | – | – | 2.7 | ·
CC(C)(C)c1ccc(O)c(N=Cc2c(O)ccc3ccccc23)c1 | 51.1 | – | – | 60.3 | – | – | ·
CNC(=O)Oc1ccc(-c2cn3cc(C)ccc3n2)cc1 | – | – | 62.2 | – | – | – | –
O=C(O)CC1OCC=C2CN3CCC45C6=CC(=O)C(=O)C([N+](=O)[O-])=C6NC4C1C2CC35 (configuration not stated) | – | – | 106.9 | – | – | – | 105.2 | Diaph ctr 10uM=91.2;Diaphorase 30uM=96.5
CC1=CC(=O)OC2CC3OC4C[C@@H](C)C5OC6CC7O[C@]8(C)C/C=C\C9OC%10CC%11OC(CC(C)C%12OCCO%12)CC(O)[C@]%11(C)OC%10CC9OC8C[C@]7(C)O[C@]6(C)CCC5OC4C[C@]3(C)OC12 (some centres not stated) | – | – | – | 75.0 | – | – | ·
CCCCCCCCc1ccc(O)cc1 | – | – | – | – | – | – | ·
O=c1[nH]c(CN2CCNCC2)nc2ccccc12 | – | – | – | – | – | – | ·
NC1CCc2cc(O)c(O)cc2C1 (configuration not stated) | – | – | 69.1 | – | – | – | 75.6 | Diaph ctr 10uM=–;Diaphorase 30uM=–
CCC(COC(=O)NC)NC(=O)Oc1cccc(C)c1 (configuration not stated) | – | – | – | – | – | – | ·
CCCCC1(CC)COP(=O)(OCC(Cl)(Cl)Cl)OC1 (configuration not stated) | – | – | – | – | – | – | ·
CC(C)c1ccc(C(c2c(O)c3ccccc3oc2=O)c2c(O)c3ccccc3oc2=O)cc1 | – | 64.3 | – | – | – | – | ·
COc1ccc2c(c1OC)CN1CCc3cc4c(cc3[C@H]1C2)OCO4 | – | – | – | – | – | – | ·
CCCCCCCCn1sccc1=O | – | – | 91.6 | – | – | – | 77.9 | Diaph ctr 10uM=–;Diaphorase 30uM=–
C[C@]12CC[C@@H]3c4ccc(O)c(O)c4CC[C@H]3[C@@H]1CC[C@@H]2O | 121.2 | – | 99.7 | – | – | – | 93.2 | Diaph ctr 10uM=–;Diaphorase 30uM=–
COc1cc(O)c(C(=O)O)c(-c2cc(O)c(O)cc2C)c1 | – | – | 104.7 | – | – | – | 107.0 | Diaph ctr 10uM=–;Diaphorase 30uM=–
O=C1C(=O)c2ccccc2-c2ccccc21 | – | – | 116.8 | – | – | – | 97.0 | Diaph ctr 10uM=88.4;Diaphorase 30uM=89.7
O=c1c2ccccc2[se]n1-c1ccccc1 | – | – | 126.9 | – | – | – | 112.7 | Diaph ctr 10uM=–;Diaphorase 30uM=–
C=CC[N+]1(C)CC[C@]23c4c5ccc(O)c4O[C@H]2C(=O)CC[C@@]3(O)[C@H]1C5 (some centres not stated) | – | – | – | – | – | – | ·
C/C=C1/CC(C)C(C)(O)C(=O)OCC2CCN3CCC(OC1=O)C23 (configuration not stated) | – | – | – | – | – | – | ·
SMILES | Cardio protect | CRFBP-R2 block | PfGluPho inh | CRFBP-R2 agonist | FAS-TE inh | aDG glyco act | PfG6PD confirm | others
CN1CCN(Cc2nc3ccccc3c(=O)[nH]2)CC1 | 54.9 | – | – | – | – | – | ·
CNC(=O)Oc1cccc(-c2cn3cc(Cl)ccc3n2)c1 | – | – | 61.2 | – | – | – | –
Cc1c(C(c2ccc(F)cc2)c2c(O)c3ccccc3oc2=O)c(=O)n(-c2ccccc2)n1C (configuration not stated) | – | – | – | – | – | – | ·
COc1ccc(C2=CC(c3ccc4c(c3)OCO4)c3c(c4ccccc4oc3=O)O2)cc1OC (configuration not stated) | – | – | – | – | – | – | ·
COC(=O)C(O)(c1ccc(N=Cc2ccccc2O)c(C)c1)C(F)(F)F (configuration not stated) | – | – | – | – | – | – | ·
Clc1ccc(-c2nc3ccc(Cl)cn3c2CN2CCOCC2)cc1 | – | – | 60.2 | – | – | – | –
O=C1C2CCCC1C(N1CCCCC1)CC2 (configuration not stated) | – | – | – | – | – | – | ·
CCOC(=O)C(O)(c1ccc(NC(=O)c2ccc(Cl)c(Cl)c2)cc1)C(F)(F)F (configuration not stated) | – | – | 62.4 | – | – | – | –
C=C1C(=O)O[C@@H]2C[C@@H](C)[C@@H]3C=CC(=O)[C@@]3(C)[C@@H](OC(=O)CC(=O)O[C@H]3[C@@H]4C(=C)C(=O)O[C@@H]4C[C@@H](C)[C@@H]4C=CC(=O)[C@]43C)[C@H]12 | – | – | 68.2 | – | – | – | 55.9 | Diaph ctr 10uM=–;Diaphorase 30uM=–
CCCCCCCCCCOC(=O)CCN1CC1 | – | 50.8 | – | – | – | – | ·
Cn1cc(/C=C2\C(=O)NC(=O)N(c3ccccc3)C2=O)c2ccccc21 | – | – | – | 114.5 | – | – | ·
O=C(O)Cn1cc(/C=C2\C(=O)NC(=O)N(c3ccc(Cl)cc3)C2=O)c2ccccc21 | – | – | – | – | – | – | ·
CC1=CC(C)CC(C)OC(=O)CC(c2ccc(O)cc2)NC(=O)C(Cc2c(Br)[nH]c3ccccc23)N(C)C(=O)C(C)NC(=O)C(C)C1 (configuration not stated) | – | – | – | – | – | – | ·
O=C(O)CC1OCC=C2CN3CCC45c6ccccc6NC4C1C2CC35 (configuration not stated) | – | – | – | – | – | – | ·
CC(=O)OC1CCC2(/C=N/O)C(=CCC3C4CCC(=O)C4(C)CCC32)C1 (configuration not stated) | – | – | – | – | – | – | ·
CC1=NN=C(c2ccc(N)cc2)c2cc3c(cc2C1)OCO3 | – | – | – | – | – | – | –

Assay outcomes (PubChem)
